Assay outcomes as filed in PubChem BioAssay.
Rango complex inh: qHTS Assay for Inhibitors of Rango (Ran-regulated importin-beta cargo) - Importin beta complex formation | Potency, µM (titrated, usually from 92.2 µM), inactives show at the highest dose inhibition of complex formation | Rango CFP/YFP FRET sensor + importin beta, 45 min | hit rate 0.031% among 340,000;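 further: potency means the concentration at half of the fitted maximal effect; 0% = DMSO wells and 100% = buffer wells lacking importin beta; nearly all actives have a fitted effect of over 15% in size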
Target sequence (Q14974 whole entry, looked up): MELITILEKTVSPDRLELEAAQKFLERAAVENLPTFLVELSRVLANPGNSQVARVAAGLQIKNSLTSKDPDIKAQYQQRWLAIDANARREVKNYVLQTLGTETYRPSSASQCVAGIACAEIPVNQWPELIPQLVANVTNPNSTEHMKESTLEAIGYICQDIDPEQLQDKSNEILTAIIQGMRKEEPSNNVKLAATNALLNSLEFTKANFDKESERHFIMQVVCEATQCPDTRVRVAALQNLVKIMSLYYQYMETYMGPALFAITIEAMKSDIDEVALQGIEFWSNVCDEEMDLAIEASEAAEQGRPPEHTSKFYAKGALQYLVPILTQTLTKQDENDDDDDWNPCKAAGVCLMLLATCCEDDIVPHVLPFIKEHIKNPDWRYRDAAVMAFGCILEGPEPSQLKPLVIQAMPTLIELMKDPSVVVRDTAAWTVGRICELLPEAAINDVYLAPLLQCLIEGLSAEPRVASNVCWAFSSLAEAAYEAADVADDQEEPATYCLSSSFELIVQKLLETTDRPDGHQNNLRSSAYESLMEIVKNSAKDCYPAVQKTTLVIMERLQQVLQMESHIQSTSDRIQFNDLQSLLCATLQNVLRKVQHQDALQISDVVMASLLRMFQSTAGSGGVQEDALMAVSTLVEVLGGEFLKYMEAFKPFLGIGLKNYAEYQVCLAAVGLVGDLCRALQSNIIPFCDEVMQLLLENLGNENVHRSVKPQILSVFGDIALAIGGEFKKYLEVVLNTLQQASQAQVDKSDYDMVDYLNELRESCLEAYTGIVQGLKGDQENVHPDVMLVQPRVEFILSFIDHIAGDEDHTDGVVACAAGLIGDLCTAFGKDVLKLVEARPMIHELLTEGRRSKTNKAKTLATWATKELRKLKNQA
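FRET biosensor (snurportin 1 IBB flanked by EYFP and cerulean), 50 nM, with compound 5 min, then 0.125 microM importin beta in PBS, 1 mM DTT, 0.02% Tween-20, 0.1% BSA. CFP/YFP ratio read after 45 min at room temperature; pre-read flags interference.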
Giardia kill: Small Molecules that selectively kill Giardia lamblia: qHTS. Giardia lamblia trophozoite viability. activity change, % at 7.66 µM, hits read low. hit rate 0.15% among 340,000. AID 540267, 2011; in the data active means activity change below about -80%; inconclusive means between about -30% and that limit;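 further: parasites exposed to compound for two days anaerobically before the ATP read; on the % scale 0 is the no-effect control and ±100 the full control effect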
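Trophozoite viability was measured as ATP-dependent luminescence, read 15-30 min after reagent addition. Before that, parasites at 100 cells/well were exposed to compounds for 48 h, anaerobically, at 37 deg C.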
Mm-Cpn inhibitor: Inhibitors of TCP-1 ring complex (TRiC) of Methanococcus maripaludis (MmCpn): qHTS; Potency, µM (series often up to 76.9 µM), without a hit: at the top dose activity, negative = inhibition, usual class: inhibitors; hit rate 0.031% among 330,000; AID 504842, 2011; purified Mm-Cpn ATPase, ADP Transcreener TR-FRET; active means well fitted inhibition curve with a large enough effect; inconclusive means small, poorly fitted or top-dose-only effect; further: potency means the concentration at half of the fitted maximal effect; on the % scale 0 is the no-effect control and ±100 the full control effect; nearly all actives have a fitted effect of over 80% in size
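Measured: ADP formation by purified Mm-CPN. Conditions: 25 nM protein, 10 uM ATP, Tris pH 7.4 with Mg2+, K+ and DTT, 37°C for 30 min. Detection: Transcreener HTRF after 30 min at room temperature.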
CCT chaperon mod: High-Throughput Screening for Modulators of Cytosolic Chaperonin Activity; purified chaperonin ATPase assay, HTRF ADP detection, 30 min; activity change, % (no concentration beside the values), hits read low; hit rate 0.3% among 360,000; AID 651819, 2012; in the data active means activity change below about -30%; further: on the % scale 0 is the no-effect control and ±100 the full control effect
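We incubate TRiC, 40 or 20 nM final, with library compounds at 76 uM and 10 uM ATP for 30 min at 37 °C. ADP formed is detected with Transcreener HTRF reagents after 30 min at room temperature.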
Rango dissoc inh: qHTS Assay for Inhibitors of RanGTP induced Rango (Ran-regulated importin-beta cargo) - Importin beta complex dissociation; Potency, µM (top dose mostly 46.1 µM), for the others: at the top dose activity change, negative = inhibition; Biochemical FRET Rango-importin beta, RanGTP-induced dissociation; Snurportin-1 (Homo sapiens) + GTP-binding nuclear protein Ran (Homo sapiens) + Importin …; hit rate 0.071% among 340,000; AID 540253, 2011; further: potency means the concentration at half of the fitted maximal effect; % of control where 0% means no effect; nearly all actives have a fitted effect of over 45% in size
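Rango (0.1 uM)–importin beta (0.25 uM) complex; RanGTP-RCC1 trigger; 45 min RT; CFP/YFP FRET read.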
The depositor's hits bear a star; ? = inconclusive; nt = no result given; [ ] = dose if it differs, or a comment. Hits are enriched below; roughly 0.53% of the tested compounds scored in any of these assays. Unless noted, the call rests on the fitted dose curve.

SMILES	Rango complex inh	Giardia kill	Mm-Cpn inhibitor	CCT chaperon mod	Rango dissoc inh
CCC(=O)N1CCN(c2ccccc2NC(=O)c2ccc([N+](=O)[O-])o2)CC1	0%	-90*	1%	1	-1%
Cc1cc(NC(=O)C2CCCO2)ccc1Br (configuration not stated)	1%	-23	1%	-107*	-8%
Cc1ccc(-c2cc(C(=O)NCc3cccnc3)no2)cc1	-1%	-4	-5%	-1	18%
CC1(C)OC(=O)C2(Cc3ccccc3N3CCCC32)C(=O)O1 (configuration not stated)	nt	-11	nt	nt	nt
COc1ccc(NC(=O)c2cc3c(=O)n(C)c4ccccc4c3n2C)cc1OC	0%	-10	2%	-32*	-5%
O=C(Nc1nc(-c2ccc3c(c2)OCCO3)cs1)C1CC(=O)N(c2ccc3c(c2)OCCO3)C1 (configuration not stated)	nt	-3	nt	nt	nt
COC(=O)Cn1cnc2c(C#N)c3n(c2c1=O)CCCCC3	-4%	1	0%	-2	6%
Cc1cccc(C(O)C(O)c2cccc(C)n2)n1 (configuration not stated)	0%	16	nt	-85*	10%
Cc1cc(C)n(Cc2ccc(C(=O)NN)o2)n1	-2%	1	0%	-50*	51%
COc1ccc(CNCc2ccncc2)cc1OC	0%	3	-3%	-65*	26%
COc1cccc(S(=O)(=O)N2CCN(c3nc(-c4cccs4)nc4ccccc34)CC2)c1	nt	-13	nt	nt	nt
COc1ccc(-c2nn3c(-c4cc(-c5ccccc5)n[nH]4)nnc3s2)cc1	nt	13	nt	nt	nt
CCCOc1cccc(C(=O)N/N=C/c2coc3ccccc3c2=O)c1	1%	-12	1%	-37*	22%
O=C(CN1CCCCCCC1)N/N=C/c1ccc([N+](=O)[O-])o1	6%	?	-1%	-1	-1%
CCN1/C(=C/C=C/C=C/C=C/c2sc3ccccc3[n+]2CC)Sc2ccccc21	?	31	-3%	-2	-19%
Cc1nn(Cc2ccccc2Cl)c2sc(C(=O)Nc3nccs3)cc12	1%	11	-21%	-57*	9%
CC1C/C(=C/c2ccncc2)C(=O)/C(=C/c2ccncc2)C1 (configuration not stated)	-3%	?	-1%	-38*	0%
COc1ccccc1Nc1nc(-c2c(C)[nH]c3ccccc23)cs1	?	?	-9%	-1	12µM*
COc1ccc(C2Nc3ccccc3C(=O)N2Cc2ccco2)cc1OC (configuration not stated)	nt	-7	nt	nt	nt
COc1cc(OC)cc(-c2c(-c3cccs3)c3cc(Br)ccc3n2C)c1	?	7	-30%	-1	5%
COc1ccc(Nc2oc(-c3cccs3)nc2C#N)cc1	?	12	-8%	-37*	-2%
COc1ccccc1C1(O)CCN(CC(=O)Nc2nc(-c3ccccc3)cs2)CC1	5%	-16	0%	-46*	0%
CCOc1c2c(c(-c3ccc4c(c3)OCO4)c3cc(OC)c(OC)cc13)C(=O)OC2	nt	16	nt	nt	nt
CCOC(=O)C(=O)Cc1nc(OCc2ccccc2)cc(OCc2ccccc2)n1	1%	-15	nt	-39*	35%
CC1(C(=O)N/N=C/c2ccc([N+](=O)[O-])o2)CC1(Br)Br (configuration not stated)	-3%	-90*	1%	-1	1%
Cc1nnc(N2C(=O)C(O)=C(C(=O)c3ccco3)C2c2ccc(F)cc2)s1 (configuration not stated)	-5%	13	-12%	-1	?
O=C(Nc1cc(S(=O)(=O)N2CCOCC2)ccc1N1CCCCC1)c1ccccc1Br	-3%	8	?	-33*	-7%
Cc1nn(Cc2ccc(F)cc2)c2sc(C(=O)Nc3nccs3)cc12	-1%	0	-3%	-2	0%
